# DPM-DC inhibit = inhibitors of Streptococcus pneumoniae diphosphomevalonate decarboxylase | purified DPM-DC, PK/LDH coupled NADH fluorescence | calls only at 10 µM | hit rate 0.49% among 65,000 | AID 556;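 active means the 320 compounds with the highest percent inhibition in the single-dose primary screen, excluding strongly autofluorescent ones, cut at about 32% in these data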;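 further: kinetic rate of NADH fluorescence loss reporting ADP formed by the decarboxylase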
# NADH enzymes = blocks coupling enzymes of NAD/NADH assays | coupled PK/LDH NADH assays, four targets | IC50, µM (series often up to 10 µM) | hit rate 0.02% among 65,000;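 active means single-dose screening hits from any of four coupled enzyme assays that gave an IC50 when retested across doses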;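 further: the DPM-DC format reads NADH fluorescence rather than 340 nm absorbance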
# MK inhibit = blocks S. pneumoniae mevalonate kinase. purified MK, PK/LDH-coupled NADH absorbance 340 nm. AID 555. inhibition, % at 10 µM. hit rate 0.48% among 65,000;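 active means ranked among the strongest by inhibition in the single 10 µM screen, a fixed top-ranked set picked for dose follow-up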
# Abs 340nm = compounds absorbing at 340 nm. compound absorbance at 340 nm, fold over control. fold change at 10 µM. 65,000 tested, under 10 active. AID 708;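 active means at 10 µM dose, initial 340 nm absorbance at least 2 fold that of control wells; inactive means change under 2 fold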;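 further: initial absorbance extrapolated from kinetic A340 decline of NADH oxidation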
# PMK inhibit = blocks S. pneumoniae phosphomevalonate kinase; purified PMK, PK/LDH-coupled NADH absorbance 340 nm; inhibition, % at 10 µM; hit rate 0.49% among 65,000; AID 539;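 active means top-ranked compounds by inhibition in the single 10 µM screen, taking a fixed number of the strongest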
# Fluor 339 460 = intrinsic fluorescence of library compounds, ex339/em460 – biochemical, MLSMR library, data from DPM-DC assay, artefact control, profiling panel | fluorescence fold increase at 10 µM | compound autofluorescence, ex339/em460 nm, NADH buffer; active compounds read high; 1 = no-compound wells, NADH background | AID 709 | hit rate 5.5% among 65,000;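 active means at 10 µM, mean starting fluorescence two-fold or more over control wells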;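 further: signal is the first read of a kinetic run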
# Numbers stand for hits; i = inactive; nt = no result shown; + = active, no number; [ ] = dose if it differs, or a comment. This is a sample that favours compounds with a hit; in the whole collection about 6.8% have one here.
SMILES,DPM-DC inhibit,NADH enzymes,MK inhibit,Abs 340nm,PMK inhibit,Fluor 339 460
O=C(Oc1ccc(OC(=O)N2CCCCC2)cc1)c1ccccc1,i,i,i,i,i,i
O=C(CSc1nc2ccccc2c(=O)n1Cc1ccco1)c1ccccc1,i,i,i,i,i,i
CCn1c(SC(=O)NC2CCCCC2)nnc1-c1cccs1,nt,i,i,i,25,i
CCOC(=O)C(NC(=O)c1ccccc1)(Nc1cc(C)on1)C(F)(F)F (centres undefined),i,i,i,i,i,i
CCCCCCOC(=O)C(C#N)c1nc2ccccc2nc1N1CCN(CC)CC1 (centres undefined),i,i,i,i,i,i
COc1cccc2sc(=NC(=O)c3ccc(S(=O)(=O)N4CCOCC4)cc3)n(C)c12,i,i,i,i,i,3.07
CCOC(=O)c1c(NC(=O)c2cccs2)sc2c1CCC2,nt,i,i,i,i,2.3
O=S(=O)(c1ccc2ccccc2c1)n1cnc2ccccc21,i,i,i,i,i,i
COCc1cc(C)nc(N)c1C#N,nt,i,i,i,i,i
COCCSc1nnc(NC(=O)CSCc2ccccc2)s1,i,i,i,i,i,i
CCCCNC(=O)OCCNC(=O)NC,i,i,i,i,i,i
CCC(=O)Nc1c(OC(=O)CC)ccc2c(C)cc(=O)oc12,nt,i,i,i,i,2.1
CCOC(=O)Nc1oc2ccccc2c(=O)c1CN1CCOCC1,i,i,i,i,i,2.2
COCCNc1oc(-c2ccc(F)cc2)nc1C#N,nt,i,i,i,i,2.4
COc1cccc(C2/C(=C(\O)c3ccc4c(c3)OCO4)C(=O)C(=O)N2CCN(C)C)c1OC (centres undefined),i,i,i,i,i,i
CCOC(=O)c1c(NC(=O)OC)sc2c1CCC2,i,i,i,i,i,i
COc1c(Cl)cc(Cl)cc1/C=N/n1cnnc1,i,i,i,i,i,i
N#Cc1nc(-c2ccco2)oc1N1CCN(c2ccccc2)CC1,i,i,i,i,i,i
CCOC(=O)c1c(C2COc3ccccc3O2)csc1NC(=O)c1ccco1 (centres undefined),i,i,i,i,i,3.2
O=c1[nH]c2ccccc2nc1Cc1ccccc1,i,i,i,i,i,i
CC(=O)N1CCN(c2nc(CC(C)C)c3c(c2C#N)CCC3)CC1,nt,i,i,i,i,2.3
Nc1[nH]nc2nc(N3CCCC3)nc(-c3ccccc3)c12,i,i,i,i,i,i
Cc1cc(C)cc(N2CCN(C(=O)N3CCOCC3)CC2)c1,i,i,i,i,i,i
CCOC(=O)c1sc(=NC(=O)c2cc(OC)c(OC)c(OC)c2)n(C)c1C,nt,i,i,i,i,4.35
O=C(NC1CCCCC1)c1cc(-c2ccco2)on1,i,i,i,i,i,i
SMILES,DPM-DC inhibit,NADH enzymes,MK inhibit,Abs 340nm,PMK inhibit,Fluor 339 460
CCCCCCn1c(NCC)nc2c1c(=O)[nH]c(=O)n2C,i,i,i,i,i,i
CN(C)c1oc(-c2ccccc2)nc1C#N,nt,i,i,i,i,2.1
Cc1noc(C(=O)Nc2ccccc2C(F)(F)F)c1Cl,i,i,i,i,i,i
COC(=O)c1c(NC(=O)c2ccc(Br)o2)sc(C)c1C,i,i,i,i,i,i
Cc1ccc(C)c2[nH]c(=O)c(CCNC(=O)c3ccc(S(=O)(=O)N(C)C)cc3)cc12,i,i,i,i,i,i
NC(=O)c1c(NC(=O)c2cc3ccccc3o2)sc2c1CCC2,nt,i,i,i,i,2.12
Cc1ccc(C)c(N2CCN(C(=O)c3cc4ccccn4n3)CC2)c1,i,i,i,i,i,i
Cc1ccc(S(=O)(=O)c2cc3c(=O)n4ccccc4nc3n(CC3CCCO3)c2=N)cc1C (centres undefined),+[fluoresces],i,i,i,i,2.2
CCOc1ccc(-c2nnn(CC(=O)Nc3cccc(OC)c3)n2)cc1OCC,i,i,i,i,i,i
CCN(CC)CCCN1C(=O)C(=O)/C(=C(/O)c2ccc(OC)c(Cl)c2)C1c1ccco1 (centres undefined),i,i,i,i,i,i
O=C(NC12CC3CC(CC(C3)C1)C2)c1ccccc1O,i,i,i,i,i,2.21
CCOc1ccc(C(C)=O)cc1Cn1nc(C(=O)O)c2ccccc2c1=O,i,i,i,i,i,i
Cc1ccc(C2NC(=O)c3c(sc4c3CCN(C)C4)N2)s1 (centres undefined),i,i,i,i,i,2.3
Cn1c(=O)c2c(SCC(=O)NCc3ccco3)nc(CC(C)(C)C)nc2n(C)c1=O,i,i,i,i,i,i
O=c1c2cc(N3CCOCC3)ccc2[nH]c(=S)n1CC1CCCO1 (centres undefined),i,i,i,i,i,4
CC1C2CC(CC1(C)C)N(C(=O)Nc1ccc3nccnc3c1)C2 (centres undefined),nt,i,i,i,i,2.24
COc1cc2[nH]c3c(N4CCC(C(N)=O)CC4)ncnc3c2cc1OC,i,i,i,i,i,2.8
Cc1cnc(SCCc2ccncc2)nc1C,+,i,i,i,i,i
O=c1c2cc(Cl)ccc2nc2ccc(N3CCCC3)nn12,i,i,i,i,i,i
O=S(=O)(CCc1ccccc1)N1CCOCC1,i,i,i,i,i,i
COc1ccc(NS(=O)(=O)c2ccc(OCC(=O)N3CCCC3)cc2)cc1,i,i,i,i,i,i
CCn1c2ccccc2c2cc(CN3CCN(C(=O)c4ccco4)CC3)ccc21,i,i,54,i,30,i
Cc1cc(NC(=O)c2cc(C)on2)no1,i,i,i,i,i,i
COc1ccc2c(c1)cc1n2CCN2CCCN=C12,i,i,i,i,i,2.1
CCC(CC)C(=O)Nc1nnc(-c2cccs2)s1,i,i,i,i,i,2.6
SMILES,DPM-DC inhibit,NADH enzymes,MK inhibit,Abs 340nm,PMK inhibit,Fluor 339 460
Cc1ccc(N2CCN(c3cc(C)nc4c5c(C)cc(C)nc5nn34)CC2)cc1,i,i,i,i,i,i
CC(=O)NC(O)C(=O)c1ccco1 (centres undefined),i,i,i,i,i,i
CN(C)S(=O)(=O)c1ccc(NC(=O)C2COc3ccccc3O2)cc1 (centres undefined),i,i,i,i,i,i
CCn1cc(C(=O)NCc2ccc3c(c2)OCO3)c(=O)c2cc(F)c(N3CCN(C)CC3)cc21,i,i,i,i,i,2.2
CCOC(=O)c1cc(-c2ccco2)nc2c1c(C)nn2-c1ccccc1,i,i,i,i,i,2.55
Cc1ccc2c(c1)c1c3n2CCN(C(=O)Cn2c(-c4ccccc4)noc2=O)C3CCC1 (centres undefined),i,i,i,i,i,3.2
CC1(C)CC(=O)c2cc(OCC(=O)NCc3cccnc3)ccc2O1,nt,i,i,i,i,5.1
CCCc1nc2oc3c(NCCN(C)C)ncnc3c2c2c1CCCC2,i,i,i,i,i,i
COc1ccccc1CNC(=O)C1CCN(S(=O)(=O)N2CCCCC2)CC1,i,i,i,i,i,i
CCCCOc1ncnc2c1[nH]c1ccc(F)cc12,i,i,i,i,i,2.7

# Screening results: PubChem, SRMLSC
